This note sets out measurements from ChEMBL document CHEMBL3988442, “University of Dundee, Small-Polar-MMV Screening Library” (2021).

Each structure is given as a SMILES string.

The target of this assay is AMP-activated protein kinase, AMPK (Homo sapiens) (UniProt P54646+O43741+P54619+Q9UGJ0+Q9Y478+Q13131+Q9UGI9). Briefly: AMP-dependent Kinase enzyme assay. An in vitro enzyme assay that detects ADP turnover that is directly proportional to AMPK activity. This uses naive AMPK that is activated during the assay with MK-8722. The format is functional. The settings on record: 30 µM. More on the design: scale not given: direction of the effect not stated beside the values.

As to `CCN(Cc1ccoc1)C(=O)Nc1ccccc1CN(C)C(C)=O`, the Percent Effect was 2.94%. As for `COc1c(C)cnc(CN2CCCC2c2noc(C)n2)c1C` (stereo not drawn), the Percent Effect is -12%.

For `CC(C#N)NS(=O)(=O)c1cccc(C(C)C)c1` (stereo not drawn), the Percent Effect came out at 0.482%. The same measure for `CN(CCCc1cnn(C)c1)Cc1cc2n(n1)CCNC2`: -4.86%; for `CC(C)CN(Cc1ccccn1)Cc1ccccc1OCC(=O)O`: -7.24%. As to `CCCN(CCc1ccccn1)C(=O)CCc1cnn(C)c1`, the Percent Effect is 4.13%. Turning to `N#Cc1cccc(N2CCC(CO)(CCOc3ccccc3)CC2)n1`, the Percent Effect was found to be 3.85%. For `Cc1cc(C(=O)NCCC(=O)N2CCCc3ccccc32)no1`, the Percent Effect is -5.97%. The figure for `O=C(NCc1csc(Br)c1)Nc1cn[nH]c1` is -3.79%.

Take `O=C(c1nc(N2CCCC2)ncc1Cl)N1CCN(Cc2ccsc2)CC1`: the Percent Effect is 7.12%. The figure for `COc1cccc(CCn2ccnc2-c2cn(C3CCNCC3)nn2)c1` is -20.9%; for `CCOc1cc(Cl)ccc1CNC(=O)c1ccc(=O)n(C)c1` it is 10.5%.

Consider `CC1CCN(c2ncc(-c3ccccc3F)c(-c3nccn3C)n2)CC1`, for which the Percent Effect was 15.2%.

For `Cc1nnc(CN(Cc2cccc3c2OCO3)CC2CCCO2)n1C` (stereo not drawn), the Percent Effect is -6.12%.

As to `Cn1ncc2c(NC3CCC3)nc(-c3ccncc3)nc21`, the Percent Effect came to 87.5%. The figure for `COc1ccc(CN2C[C@@H]3CC[C@H](C2)N(S(C)(=O)=O)C3)cc1` is 12.6%. For the compound `CCC(C(=O)N(Cc1ccccn1)C1CCCCC1)n1cccn1` (stereo not drawn), the Percent Effect came to 1.8%. For the compound `CN(Cc1ccoc1)C(=O)C1CCN(C(=O)C2CCCC2)CC1`, the Percent Effect was -3.16%. Take `O=C(CCn1ccnc1)N1CCCC(n2cncn2)C1` (stereo not drawn): the Percent Effect worked out at 11.8%.

Take `COc1ccc(N2CCN(Cc3nc(CSC)no3)C(C)C2=O)cc1` (stereo not drawn): the Percent Effect worked out at 4.28%. The same measure for `Cn1ncnc1NCc1ccc(Br)cc1`: 6.33%. On to `Cc1ccccc1[C@@H]1CN(Cc2ccc(C(F)(F)F)nc2)C[C@H]1C(=O)O`, for which the Percent Effect is -5.65%. `CCOC(=O)c1n[nH]cc1CN1CCOC(Cc2ccc(F)cc2)C1` (stereo not drawn): the Percent Effect worked out at 1.89%. Turning to `O=C(c1ccncc1)N1CCCC(C2=Nc3ccccc3S(=O)(=O)N2)C1` (stereo not drawn), the Percent Effect stood at 8.81%. The figure for `CN1CCN(C(=O)C2(S(C)(=O)=O)CCCC2)Cc2ccccc21` is -2.88%. The figure for `CN(C)CC1(O)CCCN(C(=O)Cn2nc3ccccc3n2)CC1` (stereo not drawn) is -12.7%; for `CC(=O)N[C@@H]1CN(C(=O)c2cccc(C(F)(F)F)c2)C[C@H]1O` it is 5.07%; for `Cc1[nH]c2c(C)ccc(C)c2c1CC(=O)NC1CCCNC1=O` (stereo not drawn) it is 6.1%. The figure for `N#Cc1ccc(Cl)cc1NCC1CCOC1` (stereo not drawn) is 5.95%; for `Cc1ccc(OCc2occc2C(=O)N2C[C@@H]3[C@@H](CN(C)C)[C@@H]3C2)cc1` it is 14%; for `CCNC(=O)NCc1ccc(-n2ccc(C(F)(F)F)n2)cc1` it is -2.79%. For `CSCCC1c2nc[nH]c2CCN1Cc1[nH]c2ccc(F)cc2c1C` (stereo not drawn), the Percent Effect is 2.26%. Turning to `Cc1noc(CCCc2nc(C3CCOC3)no2)n1` (stereo not drawn), the Percent Effect amounted to 10.8%. The figure for `COc1ccnc(CNc2nc(C)nc(C)c2C)c1` is -6.37%. The same measure for `CCCN(CC(=O)NC)C(=O)c1ccc(-c2nc(C)cs2)cc1`: 1.67%. The same measure for `CNC(=O)CCOC(=O)c1cccc(-n2cccn2)c1`: 7.17%.

Consider `C[C@@H]1CN(c2ccc(Cl)cn2)C[C@@]1(O)C1CC1`, for which the Percent Effect came to 5.94%.

As to `O=S(=O)(NCCCn1cncn1)c1ccc2c(c1)CCC2`, the Percent Effect was 8.86%. As for `CCNC(=O)[C@@H]1C[C@H](N)CN1c1cc(C(F)(F)F)nc(N2CCCC2)n1`, the Percent Effect turned out to be 2.77%. The figure for `COc1cccc(CNC(=O)C(C)N2CC(n3nc(C)cc3C)C2)c1` (stereo not drawn) is 0.116%; for `COC(=O)c1ncccc1N1CCCCC1` it is 2.81%. On to `CCn1ncnc1C1CC(=O)NCc2nc(N3CCCC3)sc21` (stereo not drawn), for which the Percent Effect is -10.2%. The same measure for `CCc1nc(CCNc2ncccc2S(N)(=O)=O)sc1C`: -3.81%. For `CCC[C@H]1CN(C(=O)c2ccc3[nH]c(CO)nc3c2)C[C@@H]1N`, the Percent Effect was found to be 8.21%. The same measure for `COc1ccc(C2(C(=O)N3C[C@@H](C(=O)O)[C@H](C(C)C)C3)CC2)cc1`: 2.55%; for `COc1cccc(CC(=O)N2CCc3ncnc(NCCO)c3CC2)c1`: -1.01%. The figure for `Cc1ccc(C)c(CN(CC(N)=O)C(C)C)c1` is -8.2%; for `COc1nccc(N2CC[C@@H](N3CCCCCC3)[C@H](O)C2)c1C#N` it is -1.86%.
